The text below walks through data of PubChem BioAssay.

In assay [1] the test system is PRMT1 (protein arginine N-methyltransferase 1). The assay can be described thus: PRMT1 binders on small-molecule microarrays, primary screen, biochemical, small-molecule microarray, 635 nm fluorescence (AID 1088).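 Also: binding of Prmt1 protein to compounds spotted on small-molecule microarray slides.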 To be noted: small-molecule microarray binding, higher = more signal.
Assay [2] in a line: yeast growth modulation, basal conditions, primary screen, YJM789 clinical isolate, OD600, 24 h (AID 1089).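 Also: growth of clinical yeast isolate S. cerevisiae YJM 789 seeded 1000 cells per well; test concentration not given here.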 To be noted: S. cerevisiae YJM789 growth, higher = more signal, called active from +8 up or from −8 down.
Assay [3] is described as follows: fission yeast growth modulation, primary screen, strain 972, OD600, 24 h, no modulator (AID 1090).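 Also: basal condition with compound alone and no growth modifier present; test concentration not given here.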 Conditions: S. pombe 972 growth, higher = more signal, called active from +8 up or from −8 down.
Assay [4] is described as follows: S. cerevisiae growth modulation with rapamycin, primary screen, strain BY4716, OD600, 96 h (AID 1091). Also: test concentration not given here. Conditions: higher = more signal, called active from +8 up or from −8 down.
Assay [5] addresses Torsin-1A-interacting protein 2 (Homo sapiens) (UniProt Q8NFQ8). In words: LULL1 binders on small-molecule microarray, primary screen, cell lysate, human LULL1 lysate, 635/667 nm fluorescence (AID 1092).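 Also: probe is lysate of COS7 cells overexpressing human LULL1; score merges per-feature 667 nm fluorescence with signal-to-noise.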 Conditions: hLULL1 lysate binding, 635 nm fluorescence, higher = more signal.
Assay [6] can be described thus: E. coli growth modulation, two-sided OD650, primary screen, E. coli filamentation project, strain DRC41, 24 h (AID 1093).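 Also: MC1000 strain lacking acrAB efflux and sulA so SOS filamentation is blocked; test concentration not given here.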 To be noted: OD650, 24 h, higher = more signal, called active from +8 up or from −8 down.
The nature of assay [7]: small-molecule microarray binders of probe aLefty2, primary screen, biochemical, biotinylated probe, 635/667 nm fluorescence (AID 1094).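 Also: score merges spot fluorescence near 667 nm with spot signal-to-noise ratio.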 To be noted: higher = more signal.
The test system of assay [8] is Noggin (protein binding on small-molecule microarray). The assay can be described thus: Noggin binders on small-molecule microarray, primary screen, biochemical, 635/667 nm fluorescence (AID 1095).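 Also: score merges 667 nm feature fluorescence with signal to noise over triplicate slides.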 To be noted: 635 nm fluorescence, higher = more signal.
Assay [9] concerns the target Neurogenic locus notch homolog protein 3 (Homo sapiens) (UniProt Q9UM47). The assay can be described thus: NOTCH3 binders on small-molecule microarray, primary screen, biochemical, 635/667 nm fluorescence (AID 1096). Conditions: NOTCH3 binding, 635 nm fluorescence, higher = more signal.
Assay [10] can be described thus: small-molecule microarray binders of probe aEGFR, primary screen, biochemical, biotinylated probe, 635/667 nm fluorescence (AID 1097).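 Also: probe is a biotinylated anti-EGFR antibody binding compounds printed on slides; score combines fluorescence near 667 nm and signal to noise of each spot.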 Conditions: higher = more signal.
For assay [11], the system named is Plasmodium falciparum Sir2 (PF13_0152, Sir2A). In words: pfSir2 binders on small-molecule microarrays, primary screen, biochemical, small-molecule microarray, 635 nm fluorescence (AID 1098).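 Also: score merges spot fluorescence intensity with its signal-to-noise ratio.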 Conditions: small-molecule microarray binding, fluorescence 635 nm; higher = more signal.
Assay [12] in a line: small-molecule microarray binders of probe aDKK1, primary screen, biochemical, biotinylated probe, 635/667 nm fluorescence (AID 1099).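 Also: score merges 667nm spot fluorescence with signal to noise across triplicate slides; reference of the scale not given here.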 To be noted: higher = more signal.
Assay [13] is described as follows: small-molecule microarray binders of probe aCHRDL2, primary screen, biochemical, biotinylated probe, 635/667 nm fluorescence (AID 1100). Conditions: higher = more signal.
Assay [14] is described as follows: splicing luciferase reporter signal modulators, primary screen, spliceosome inhibition project, cell-based, HEK293, splice +/- reporter (AID 1101).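 Also: HEK293 cells carrying a splicing-competent luciferase reporter gene; test concentration not given here.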 To be noted: luminescence, 24 h, higher = more signal, called active from +8 up or from −8 down. (A reporter such as luciferase makes a cellular process visible.)
The target in assay [15] is Fibroblast growth factor 10 (Homo sapiens) (UniProt O15520). The assay can be described thus: FGF10 binders on small-molecule microarrays, primary screen, biochemical, small-molecule microarray, 635 nm fluorescence (AID 1102). Conditions: FGF10 binding, fluorescence 635 nm, higher = more signal.
Chain of Fibroblast growth factor 10 (Homo sapiens) (O15520 whole entry, looked up): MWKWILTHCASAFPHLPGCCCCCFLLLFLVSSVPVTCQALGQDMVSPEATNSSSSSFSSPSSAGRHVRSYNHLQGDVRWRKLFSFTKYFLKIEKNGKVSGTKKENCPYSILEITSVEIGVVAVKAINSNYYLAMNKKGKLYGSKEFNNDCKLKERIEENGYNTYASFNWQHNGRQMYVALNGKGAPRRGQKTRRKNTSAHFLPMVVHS
The test system of assay [16] is glycogen synthase kinase-3 (GSK3A per assay name; protocol says GSK3B). In words: GSK3 binders on small-molecule microarrays, primary screen, biochemical, small-molecule microarray, 635 nm fluorescence, GSK3A (AID 1103). Also: the record names both GSK3A and GSK3B. Conditions: small-molecule microarray binding, fluorescence 635 nm; higher = more signal.
Assay [17] addresses Epidermal growth factor receptor (Homo sapiens) (UniProt P00533). The assay can be described thus: EGFR binders on small-molecule microarrays, primary screen, biochemical, small-molecule microarray, 635 nm fluorescence (AID 1104).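 Also: score merges 667 nm emission intensity with spot signal to noise over triplicate slides.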 Conditions: EGFR binding, higher = more signal.
Assay [18] has as its target Follistatin-related protein 3 (Homo sapiens) (UniProt O95633). In words: FSTL3 binders on small-molecule microarrays, primary screen, biochemical, small-molecule microarray, 635 nm fluorescence (AID 1105).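 Also: score merges emission near 667 nm and signal to noise per printed spot across three slides.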 Conditions: FSTL3 binding, higher = more signal.
Assay [19] has as its target Dickkopf-related protein 1 (Homo sapiens) (UniProt O94907). In words: DKK1 binders on small-molecule microarrays, primary screen, biochemical, small-molecule microarray, 635 nm fluorescence scan (AID 1106).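 Also: score merges emission near 667 nm with signal to noise over three replicate slides.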 To be noted: DKK1 binding, higher = more signal.
The subject of assay [20] is Inhibin beta A chain (activin A). In words: INHBA (activin A) binders on microarrays, primary screen, biochemical, small-molecule microarray, 635 nm fluorescence scan (AID 1107).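 Also: mouse activin A protein probed at 4.33 µg/mL on printed slides; score merges bound-protein fluorescence near 667 nm with spot signal-to-noise.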 Conditions: small-molecule microarray binding, higher = more signal.

SMILES strings stand for the structures. Activity calls are given as the source filed them.

Chain of Follistatin-related protein 3 (Homo sapiens) (O95633 whole entry, looked up): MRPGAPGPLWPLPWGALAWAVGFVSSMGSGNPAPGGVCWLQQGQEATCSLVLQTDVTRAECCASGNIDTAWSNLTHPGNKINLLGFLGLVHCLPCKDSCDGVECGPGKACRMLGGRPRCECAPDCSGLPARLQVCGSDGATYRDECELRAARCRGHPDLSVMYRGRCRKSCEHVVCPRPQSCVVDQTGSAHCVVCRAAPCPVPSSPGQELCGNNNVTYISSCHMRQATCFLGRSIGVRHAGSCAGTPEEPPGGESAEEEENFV
Chain of Torsin-1A-interacting protein 2 (Homo sapiens) (Q8NFQ8 whole entry, looked up): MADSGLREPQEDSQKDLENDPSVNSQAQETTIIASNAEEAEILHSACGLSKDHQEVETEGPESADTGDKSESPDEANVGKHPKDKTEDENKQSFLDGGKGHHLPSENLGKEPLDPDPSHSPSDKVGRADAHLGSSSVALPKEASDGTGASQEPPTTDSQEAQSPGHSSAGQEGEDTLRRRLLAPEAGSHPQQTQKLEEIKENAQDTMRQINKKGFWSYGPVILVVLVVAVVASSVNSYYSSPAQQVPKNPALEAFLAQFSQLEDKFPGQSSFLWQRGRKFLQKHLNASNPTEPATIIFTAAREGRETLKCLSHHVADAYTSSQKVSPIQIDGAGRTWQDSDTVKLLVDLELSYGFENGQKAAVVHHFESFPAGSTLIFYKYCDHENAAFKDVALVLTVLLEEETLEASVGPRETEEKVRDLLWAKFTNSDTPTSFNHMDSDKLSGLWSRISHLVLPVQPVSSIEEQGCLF
Chain of Epidermal growth factor receptor (Homo sapiens) (P00533 whole entry, looked up): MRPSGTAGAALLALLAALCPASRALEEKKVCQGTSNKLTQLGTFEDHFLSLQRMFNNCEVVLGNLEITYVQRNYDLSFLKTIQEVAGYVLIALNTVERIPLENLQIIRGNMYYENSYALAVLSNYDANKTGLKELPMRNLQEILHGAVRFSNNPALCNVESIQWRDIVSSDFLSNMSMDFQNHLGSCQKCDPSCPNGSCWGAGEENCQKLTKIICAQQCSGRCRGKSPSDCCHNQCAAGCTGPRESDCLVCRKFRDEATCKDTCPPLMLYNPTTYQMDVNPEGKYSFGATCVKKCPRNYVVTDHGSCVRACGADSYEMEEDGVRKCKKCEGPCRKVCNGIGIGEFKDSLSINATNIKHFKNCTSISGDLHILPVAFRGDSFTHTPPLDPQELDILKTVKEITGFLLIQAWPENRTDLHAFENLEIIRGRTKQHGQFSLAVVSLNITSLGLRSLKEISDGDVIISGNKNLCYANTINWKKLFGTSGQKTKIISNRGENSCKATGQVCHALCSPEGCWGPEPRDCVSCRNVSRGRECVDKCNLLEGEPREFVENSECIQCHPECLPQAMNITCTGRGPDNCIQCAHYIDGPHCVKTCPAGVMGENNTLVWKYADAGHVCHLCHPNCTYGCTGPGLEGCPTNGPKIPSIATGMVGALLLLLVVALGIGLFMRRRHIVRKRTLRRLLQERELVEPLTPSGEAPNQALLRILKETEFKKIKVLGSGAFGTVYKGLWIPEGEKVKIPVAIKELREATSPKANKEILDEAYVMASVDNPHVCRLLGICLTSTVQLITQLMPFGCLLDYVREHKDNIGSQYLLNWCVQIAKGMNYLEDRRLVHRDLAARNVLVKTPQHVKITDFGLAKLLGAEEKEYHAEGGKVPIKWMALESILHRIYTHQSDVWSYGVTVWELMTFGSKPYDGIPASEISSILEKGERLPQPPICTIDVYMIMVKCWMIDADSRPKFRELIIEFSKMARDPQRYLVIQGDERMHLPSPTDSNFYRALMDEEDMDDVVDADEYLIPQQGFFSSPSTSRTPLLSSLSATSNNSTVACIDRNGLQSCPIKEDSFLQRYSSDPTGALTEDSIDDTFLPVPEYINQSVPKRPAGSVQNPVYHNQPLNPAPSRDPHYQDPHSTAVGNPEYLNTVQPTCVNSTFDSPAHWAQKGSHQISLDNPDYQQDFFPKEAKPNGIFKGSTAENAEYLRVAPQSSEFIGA
Chain of Dickkopf-related protein 1 (Homo sapiens) (O94907 whole entry, looked up): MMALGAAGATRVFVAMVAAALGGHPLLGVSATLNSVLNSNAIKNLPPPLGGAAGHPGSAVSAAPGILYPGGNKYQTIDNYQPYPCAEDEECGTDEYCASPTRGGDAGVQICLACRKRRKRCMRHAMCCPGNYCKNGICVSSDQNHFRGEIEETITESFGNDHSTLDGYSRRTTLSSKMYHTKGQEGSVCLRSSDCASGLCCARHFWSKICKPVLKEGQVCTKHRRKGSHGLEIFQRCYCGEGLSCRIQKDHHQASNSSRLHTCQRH
Chain of Neurogenic locus notch homolog protein 3 (Homo sapiens) (Q9UM47 whole entry, looked up): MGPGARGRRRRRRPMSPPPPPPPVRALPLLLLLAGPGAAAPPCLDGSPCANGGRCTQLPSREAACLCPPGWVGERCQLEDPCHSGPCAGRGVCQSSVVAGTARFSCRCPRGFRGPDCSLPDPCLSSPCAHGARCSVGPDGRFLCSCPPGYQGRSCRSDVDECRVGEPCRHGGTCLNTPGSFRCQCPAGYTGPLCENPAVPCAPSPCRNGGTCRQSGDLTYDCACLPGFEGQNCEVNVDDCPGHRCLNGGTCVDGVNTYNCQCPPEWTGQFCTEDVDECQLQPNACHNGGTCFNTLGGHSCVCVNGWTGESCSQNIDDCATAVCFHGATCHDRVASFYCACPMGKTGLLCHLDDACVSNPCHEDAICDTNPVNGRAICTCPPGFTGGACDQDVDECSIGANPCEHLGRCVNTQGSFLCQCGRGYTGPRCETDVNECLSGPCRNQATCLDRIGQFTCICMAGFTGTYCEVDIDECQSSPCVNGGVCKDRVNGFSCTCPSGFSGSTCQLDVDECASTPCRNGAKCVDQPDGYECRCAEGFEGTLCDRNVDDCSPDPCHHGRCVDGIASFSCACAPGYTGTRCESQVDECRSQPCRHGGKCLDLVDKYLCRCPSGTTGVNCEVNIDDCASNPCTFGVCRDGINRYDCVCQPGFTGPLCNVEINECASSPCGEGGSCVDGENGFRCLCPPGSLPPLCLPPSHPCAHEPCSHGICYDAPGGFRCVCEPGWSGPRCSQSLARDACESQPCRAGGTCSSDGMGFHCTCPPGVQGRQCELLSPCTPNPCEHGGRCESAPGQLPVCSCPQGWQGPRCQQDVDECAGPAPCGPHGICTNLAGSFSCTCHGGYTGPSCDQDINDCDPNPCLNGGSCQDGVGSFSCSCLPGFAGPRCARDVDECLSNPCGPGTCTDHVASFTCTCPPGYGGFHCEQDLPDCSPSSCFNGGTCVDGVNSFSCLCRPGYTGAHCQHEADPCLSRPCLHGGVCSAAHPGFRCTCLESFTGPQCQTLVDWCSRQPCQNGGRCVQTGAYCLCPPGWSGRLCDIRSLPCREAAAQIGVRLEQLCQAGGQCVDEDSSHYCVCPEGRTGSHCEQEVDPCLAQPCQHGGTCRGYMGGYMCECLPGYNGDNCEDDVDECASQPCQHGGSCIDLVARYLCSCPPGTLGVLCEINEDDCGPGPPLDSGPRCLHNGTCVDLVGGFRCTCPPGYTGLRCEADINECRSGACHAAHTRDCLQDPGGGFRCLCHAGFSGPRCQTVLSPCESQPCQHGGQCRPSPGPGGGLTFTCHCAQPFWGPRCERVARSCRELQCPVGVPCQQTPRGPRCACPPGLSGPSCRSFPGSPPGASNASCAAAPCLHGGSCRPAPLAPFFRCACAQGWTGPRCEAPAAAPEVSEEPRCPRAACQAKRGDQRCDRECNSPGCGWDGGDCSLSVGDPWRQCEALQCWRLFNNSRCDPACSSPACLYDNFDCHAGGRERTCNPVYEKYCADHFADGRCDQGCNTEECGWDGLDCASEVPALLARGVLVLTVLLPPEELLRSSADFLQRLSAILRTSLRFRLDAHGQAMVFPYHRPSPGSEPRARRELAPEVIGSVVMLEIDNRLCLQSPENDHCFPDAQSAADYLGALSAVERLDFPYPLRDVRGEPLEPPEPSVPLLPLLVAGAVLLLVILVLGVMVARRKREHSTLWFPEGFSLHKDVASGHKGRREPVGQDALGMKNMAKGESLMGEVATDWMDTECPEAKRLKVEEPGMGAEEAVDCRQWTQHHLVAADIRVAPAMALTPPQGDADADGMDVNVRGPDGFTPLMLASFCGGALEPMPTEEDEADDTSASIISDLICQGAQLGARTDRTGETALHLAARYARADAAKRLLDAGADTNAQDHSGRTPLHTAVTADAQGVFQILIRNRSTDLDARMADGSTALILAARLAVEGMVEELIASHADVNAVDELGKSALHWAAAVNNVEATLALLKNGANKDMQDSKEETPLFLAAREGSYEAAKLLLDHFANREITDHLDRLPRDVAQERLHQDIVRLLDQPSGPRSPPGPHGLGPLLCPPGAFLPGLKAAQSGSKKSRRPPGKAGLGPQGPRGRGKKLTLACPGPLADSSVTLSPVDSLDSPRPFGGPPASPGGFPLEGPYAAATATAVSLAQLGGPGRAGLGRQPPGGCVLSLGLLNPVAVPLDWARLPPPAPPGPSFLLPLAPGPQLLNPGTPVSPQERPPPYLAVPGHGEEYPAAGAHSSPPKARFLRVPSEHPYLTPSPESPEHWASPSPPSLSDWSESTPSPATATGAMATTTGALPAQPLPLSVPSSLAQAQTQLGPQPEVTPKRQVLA

Take `COCCOC(=O)N1C(=O)[C@@]2(c3cc(C#CC4=CCCCC4)ccc31)[C@H](C(=O)N1CCN(c3ncccn3)CC1)[C@H]1C(=O)O[C@H](c3ccccc3)[C@H](c3ccccc3)N1[C@@H]2c1ccc(OCCO)cc1`: the composite z-score is 1.55 in assay [1]; 2.02 in assay [5]; 0.415 in assay [7]; 0.554 in [8]; 1.14 in [9]; 0.145 in assay [10]. The composite z-score in [11] is -0.424; in [12], 0.282; in assay [13], 0.298; in assay [15], 1.3; in [16], 1.18; in assay [17], 0.959. Further, the values for the composite z-score in assay [18], in assay [19] and in assay [20] were 1.37, 0.994 and 1.26, respectively. Also, the z-score in [2] was 1.48 (inactive); in [3] it was 0.442 (inactive); in assay [4] it was 3.23 (inactive); in assay [6], 0.0301 (inactive); in assay [14] it was -0.902 (inactive).

For the molecule `C=CCOC(=O)[C@H]1[C@@H]2C(=O)O[C@@H](c3ccccc3)[C@@H](c3ccccc3)N2[C@@H](c2ccc(OCCOC(=O)[C@@H]3C[C@@H]4C(=O)NCC(=O)N4[C@@H]3c3ccc(O)cc3)cc2)[C@]12C(=O)Nc1ccc(I)cc12`, the composite z-score in [1] is 1.55; in [5] it was 2.57; in [7], -0.205; in assay [8] it was 1.64; in assay [9] it was 1.11; in [10], -0.0788. For the same molecule, the composite z-score was 1.49 in assay [11]; -0.106 in [12]; 0.0065 in [13]; 1.2 in [15]; 1.3 in assay [16]; 1.14 in assay [17]. Further, the composite z-score was found to be 1.34 in [18], 0.873 in [19] and 0.141 in assay [20]. The z-score in assay [2] was 0.591 (inactive); in [3], 0.0218 (inactive); in assay [4], 2.48 (inactive); in [6] it was -0.375 (inactive); in assay [14], -0.0179 (inactive).

As for `C=CC[C@@]1(C(=O)NCCN2CCOCC2)N=C(c2ccc(OCCCO)cc2)O[C@@H]1c1ccccc1CN=[N+]=[N-]`, the composite z-score in assay [1] was 1.56; in assay [5], 3.02; in [7], 0.149; in [8], -0.0392; in assay [9], 0.19; in assay [10], -0.0735. The composite z-score is 1.02 in assay [11]; 1.06 in [12]; 1.3 in [13]; 0.205 in assay [15]; 0.62 in assay [16]; -0.357 in assay [17]. Further, the composite z-score came out at 0.221 in assay [18], 0.137 in assay [19] and 1.46 in assay [20]. Also, the z-score was -1.46 (inactive) in [2]; -1.18 (inactive) in [3]; -0.548 (inactive) in [4]; 0.0499 (inactive) in assay [6]; -1.05 (inactive) in assay [14].

Turning to `COc1ccc([Si](C)(C)[C@H]2[C@H](CC(=O)N(CCO)Cc3ccccc3)O[C@@]3(C(=O)N(Cc4cccc(N5C(=O)c6cccc7cccc5c67)c4)c4ccccc43)[C@@H]2C)cc1`, the composite z-score in assay [1] was 1.19; in assay [5] it was 1.72; in assay [7], -0.0158; in [8], 0.315; in assay [9], 0.228; in assay [10], -0.378. Moreover, the composite z-score in assay [11] is 0.803; in [12], -0.534; in [13], 0.0901; in assay [15], 0.158; in assay [16], 0.0107; in assay [17], 0.148. For the same molecule, the composite z-score in assay [18] amounted to 0.303; in [19] it was 0.491; in assay [20] it was 0.9. The z-score is -1.64 (inactive) in assay [2]; -0.897 (inactive) in assay [3]; 2.79 (inactive) in [4]; 1.02 (inactive) in assay [6]; -2.5 (inactive) in assay [14].

Turning to `Cc1c(NC(=O)/C(C#N)=C/C=C/c2ccccc2)c(=O)n(-c2ccccc2)n1C`, the composite z-score in assay [1] is 0.311; in [5], 0.396; in [7], -0.31; in [8], 0.244; in [9], 0.478; in [10], -0.0293. Moreover, the composite z-score in assay [11] was 0.504; in assay [12], -0.0814; in assay [13] it was -0.366; in assay [15], -0.0134; in [16], 0.234; in assay [17], 0.513. The values for the composite z-score in assay [18], in assay [19] and in assay [20] were 0.573, 0.425 and 0.772, respectively. Also, the z-score in [2] is 0.243 (inactive); in [3], -0.678 (inactive); in assay [4], 0.561 (inactive); in assay [6], 1.94 (inactive); in assay [14], 0.777 (inactive).

For `O=C1OCCC/C=C\[C@H]2OC34C=CCN(Cn5nnc6ccccc65)C(=O)[C@H]3N(CCCO)C(=O)[C@@H]4C12` (stereo not given in full), the composite z-score was 1.19 in [1]; 3.64 in [5]; -0.225 in assay [7]; -0.9 in assay [8]; -0.0127 in assay [9]; -0.232 in [10]. For the same molecule, the composite z-score in [11] was 0.649; in assay [12], -0.282; in assay [13] it was 0.741; in assay [15] it was -1.34; in [16], -0.556; in assay [17], -1.43. Besides, the composite z-score was -0.921 in assay [18], -1.16 in assay [19] and -0.0648 in assay [20]. Further, the z-score in assay [2] was -0.57 (inactive); in assay [3], 0.0555 (inactive); in assay [4] it was -0.264 (inactive); in [6], 0.123 (inactive); in [14] it was 0.288 (inactive).

Turning to `CC(C)C[C@@H]1NC(=O)[C@@H]2C[C@H](C(=O)NCCCCN(C)C)[C@H](c3ccc(O)cc3)N2C1=O`, the composite z-score in [1] was 0.577; in [5] it was 0.218; in assay [7], 0.0566; in [8], 0.118; in assay [9] it was -0.531; in assay [10], -0.218. The composite z-score is 0.791 in assay [11]; 0.147 in assay [12]; 0.874 in [13]; -1.42 in assay [15]; -0.439 in assay [16]; -1.29 in assay [17]. Also, the composite z-score in [18] is -0.401; in assay [19] it was -0.283; in [20], -0.134. In addition, the z-score in [2] was -0.145 (inactive); in assay [3], 1.36 (inactive); in [4] it was -0.367 (inactive); in assay [6], -0.0929 (inactive); in assay [14], 0.619 (inactive).

For the molecule `CC(C)C(=C=CC[C@H](O)c1ccccc1OCCO)CCO`, the composite z-score in [1] is 1.35; in assay [5] it was 2.48; in assay [7], 0.0349; in [8], -0.143; in assay [9], -0.131; in assay [10], -0.0915. The composite z-score in assay [11] was 0.0112; in [12] it was 0.292; in assay [13], -0.0417; in assay [15], 0.0544; in assay [16], -0.144; in assay [17], -0.585. Further, the composite z-score in assay [18] was -0.449; in assay [19] it was -0.679; in assay [20], 0.913. The z-score was -0.655 (inactive) in [2]; -0.39 (inactive) in assay [3]; -0.236 (inactive) in assay [4]; -0.105 (inactive) in assay [6]; 0.232 (inactive) in assay [14].

For `Cc1ccc(S[C@]2(C(=O)NCc3ccccc3)CC(=O)N(Cc3cc(C(F)(F)F)cc(C(F)(F)F)c3)[C@@H]2c2ccc(CO)cc2)cc1`, the composite z-score in assay [1] is 1.34; in assay [5] it was 1.94; in assay [7], -0.225; in [8] it was 0.0043; in [9], -0.132; in [10], -0.325. Besides, the composite z-score in assay [11] is 1.3; in assay [12] it was -0.614; in assay [13] it was -0.711; in assay [15], -0.431; in [16], -0.817; in [17] it was -0.662. Moreover, the composite z-score was -0.247 in assay [18], -0.422 in [19] and 0.283 in [20]. Moreover, the z-score in assay [2] is 1.04 (inactive); in assay [3] it was -0.27 (inactive); in [4], 0.521 (inactive); in [6], -0.764 (inactive); in [14], 0.0364 (inactive).
